# Publication PMC7862700, “An all-to-all approach to the identification of sequence-specific readers for epigenetic DNA modifications on cytosine”
# What was measured:
# Experiment in all cases: DAPPL (digital affinity profiling via proximity ligation, sequencing); 10 mM Tris-HCl pH 7.5, 50 mM NaCl, 1 mM DTT, 4% glycerol, room temperature, 30 min; GST-TFs on glutathione beads, 16-mer random dsDNA library, 0.1% formaldehyde crosslink after washing; high values mean tight binding
# Conditions in all cases: protein: recombinant; tags: N-terminal GST; dsDNA, one strand shown
# [1] = target: T1, FLI1 (Homo sapiens, UniProt Q01543 1-452)
# T1 sequence: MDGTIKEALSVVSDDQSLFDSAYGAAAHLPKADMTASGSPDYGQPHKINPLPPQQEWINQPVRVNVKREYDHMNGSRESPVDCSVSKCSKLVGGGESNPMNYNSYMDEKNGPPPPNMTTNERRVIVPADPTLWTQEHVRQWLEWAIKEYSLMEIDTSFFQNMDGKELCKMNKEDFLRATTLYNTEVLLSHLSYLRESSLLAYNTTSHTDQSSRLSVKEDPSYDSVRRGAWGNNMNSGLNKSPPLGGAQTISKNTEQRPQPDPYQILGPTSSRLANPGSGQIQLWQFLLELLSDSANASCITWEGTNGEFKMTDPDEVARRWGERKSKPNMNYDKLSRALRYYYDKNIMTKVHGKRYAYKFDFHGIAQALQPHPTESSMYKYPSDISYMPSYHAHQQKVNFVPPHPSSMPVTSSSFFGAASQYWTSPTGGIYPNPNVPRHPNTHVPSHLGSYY
# How it was run: (§1)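 Yeast served to express human transcription factors as GST fusions, which were then captured on glutathione beads and labelled with DNA barcodes. Pooled with a tag-only sample, they were incubated with 200 nmole of a 16-mer random double-stranded DNA library for 30 min at room temperature in Tris/NaCl/DTT/glycerol buffer, washed, crosslinked with 0.1% formaldehyde, ligated by proximity, amplified by PCR and sequenced. Dividing each hexamer's read frequency for a factor by its frequency for the tag-only sample gives the binding signal.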
# [2] = target: T2, ELK1 (Homo sapiens, UniProt P19419 1-428)
# T2 sequence: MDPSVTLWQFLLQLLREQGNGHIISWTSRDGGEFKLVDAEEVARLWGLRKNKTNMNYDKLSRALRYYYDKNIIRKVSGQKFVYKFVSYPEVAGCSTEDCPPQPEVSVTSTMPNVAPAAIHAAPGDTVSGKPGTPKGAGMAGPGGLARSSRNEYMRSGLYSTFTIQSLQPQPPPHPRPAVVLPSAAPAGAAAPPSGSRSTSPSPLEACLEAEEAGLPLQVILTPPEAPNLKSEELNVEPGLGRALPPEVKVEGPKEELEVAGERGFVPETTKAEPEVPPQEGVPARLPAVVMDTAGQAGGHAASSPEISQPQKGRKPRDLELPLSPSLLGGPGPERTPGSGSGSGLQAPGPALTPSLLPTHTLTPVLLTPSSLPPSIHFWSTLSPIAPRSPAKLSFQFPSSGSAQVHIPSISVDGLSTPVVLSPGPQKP
# How it was run: as §1
# [3] = target: T3, GABPA (Homo sapiens, UniProt Q06546 1-454)
# T3 sequence: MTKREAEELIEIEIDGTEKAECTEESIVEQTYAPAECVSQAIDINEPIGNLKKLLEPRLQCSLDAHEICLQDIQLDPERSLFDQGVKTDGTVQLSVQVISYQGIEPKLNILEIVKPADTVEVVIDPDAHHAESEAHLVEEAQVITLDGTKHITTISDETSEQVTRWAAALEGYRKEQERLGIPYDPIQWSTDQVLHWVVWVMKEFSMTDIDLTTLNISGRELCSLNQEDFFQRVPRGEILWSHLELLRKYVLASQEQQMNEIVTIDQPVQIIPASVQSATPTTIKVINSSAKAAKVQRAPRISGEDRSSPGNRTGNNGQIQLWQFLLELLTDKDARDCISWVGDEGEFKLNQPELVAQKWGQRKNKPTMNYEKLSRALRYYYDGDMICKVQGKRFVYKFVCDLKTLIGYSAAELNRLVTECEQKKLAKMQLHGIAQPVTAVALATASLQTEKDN
# How it was run: as §1
# [4] = target: T4, ERG (Homo sapiens, UniProt P11308 1-479)
# T4 sequence: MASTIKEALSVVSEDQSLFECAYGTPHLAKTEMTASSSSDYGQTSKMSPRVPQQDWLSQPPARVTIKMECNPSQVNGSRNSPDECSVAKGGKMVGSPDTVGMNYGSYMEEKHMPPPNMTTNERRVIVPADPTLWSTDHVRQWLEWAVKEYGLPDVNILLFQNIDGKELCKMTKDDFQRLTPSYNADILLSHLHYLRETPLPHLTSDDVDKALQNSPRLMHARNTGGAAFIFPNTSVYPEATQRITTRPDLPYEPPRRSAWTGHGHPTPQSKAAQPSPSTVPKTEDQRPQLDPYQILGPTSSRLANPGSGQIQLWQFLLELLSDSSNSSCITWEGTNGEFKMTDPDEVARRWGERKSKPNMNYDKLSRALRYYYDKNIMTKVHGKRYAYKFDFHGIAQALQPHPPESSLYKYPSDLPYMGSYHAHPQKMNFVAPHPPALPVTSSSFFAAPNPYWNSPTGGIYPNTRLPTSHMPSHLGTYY
# How it was run: as §1
# [5] = target: ELF1 (Homo sapiens, UniProt P32519 1-619)
# How it was run: as §1
# [6] = target: T5, EHF (Homo sapiens, UniProt Q9NZC4 1-300)
# T5 sequence: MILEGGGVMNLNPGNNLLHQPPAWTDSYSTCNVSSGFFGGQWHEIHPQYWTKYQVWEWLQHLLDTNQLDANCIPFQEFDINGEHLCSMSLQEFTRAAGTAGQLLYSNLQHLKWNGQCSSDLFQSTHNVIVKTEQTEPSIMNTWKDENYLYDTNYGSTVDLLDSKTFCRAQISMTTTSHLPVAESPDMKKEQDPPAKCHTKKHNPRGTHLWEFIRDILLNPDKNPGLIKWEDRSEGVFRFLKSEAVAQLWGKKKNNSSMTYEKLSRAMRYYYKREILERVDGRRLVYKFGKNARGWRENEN
# How it was run: as §1
# [7] = target: SPI1 (Homo sapiens, UniProt P17947 1-270)
# How it was run: as §1
# [8] = target: SPIB (Homo sapiens, UniProt Q01892 1-262)
# How it was run: as §1
# [9] = target: T6, ELK3 (Homo sapiens, UniProt P41970 1-407)
# T6 sequence: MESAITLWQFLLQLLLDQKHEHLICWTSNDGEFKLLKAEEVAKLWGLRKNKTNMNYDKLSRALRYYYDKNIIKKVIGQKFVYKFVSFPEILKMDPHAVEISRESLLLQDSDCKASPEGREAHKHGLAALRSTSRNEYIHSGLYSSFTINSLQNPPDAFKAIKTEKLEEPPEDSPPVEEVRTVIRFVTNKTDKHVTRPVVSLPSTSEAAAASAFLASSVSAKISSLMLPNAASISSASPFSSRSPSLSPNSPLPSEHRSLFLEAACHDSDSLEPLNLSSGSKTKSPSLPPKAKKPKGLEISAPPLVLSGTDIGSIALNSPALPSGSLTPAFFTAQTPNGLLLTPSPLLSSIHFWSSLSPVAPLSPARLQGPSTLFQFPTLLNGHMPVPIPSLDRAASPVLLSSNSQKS
# How it was run: as §1
# [10] = target: T7, SPIC (Homo sapiens, UniProt Q8N5J4 1-248)
# T7 sequence: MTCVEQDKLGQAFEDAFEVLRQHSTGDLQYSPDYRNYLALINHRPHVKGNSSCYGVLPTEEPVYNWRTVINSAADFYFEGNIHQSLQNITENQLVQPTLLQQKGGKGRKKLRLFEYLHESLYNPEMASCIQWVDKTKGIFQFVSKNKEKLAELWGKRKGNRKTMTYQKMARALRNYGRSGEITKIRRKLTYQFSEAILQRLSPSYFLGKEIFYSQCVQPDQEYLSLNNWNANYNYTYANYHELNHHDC
# How it was run: as §1
# [11] = target: ELF4 (Homo sapiens, UniProt Q99607 1-663)
# How it was run: as §1
# [12] = target: T8, ELK4 (Homo sapiens, UniProt P28324-2 1-405)
# T8 sequence: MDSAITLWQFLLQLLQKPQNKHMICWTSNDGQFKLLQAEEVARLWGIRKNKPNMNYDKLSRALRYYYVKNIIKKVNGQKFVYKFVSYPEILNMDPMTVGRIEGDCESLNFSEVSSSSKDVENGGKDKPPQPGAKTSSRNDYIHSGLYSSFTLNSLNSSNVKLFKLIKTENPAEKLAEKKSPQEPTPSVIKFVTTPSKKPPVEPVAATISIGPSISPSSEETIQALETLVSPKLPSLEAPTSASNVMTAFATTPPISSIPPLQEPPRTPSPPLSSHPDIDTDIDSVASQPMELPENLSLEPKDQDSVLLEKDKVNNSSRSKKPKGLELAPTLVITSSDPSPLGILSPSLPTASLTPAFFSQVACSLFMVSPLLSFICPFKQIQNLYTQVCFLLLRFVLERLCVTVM
# How it was run: as §1
# [13] = target: T9, ETV2 (Homo sapiens, UniProt O00321 1-342)
# T9 sequence: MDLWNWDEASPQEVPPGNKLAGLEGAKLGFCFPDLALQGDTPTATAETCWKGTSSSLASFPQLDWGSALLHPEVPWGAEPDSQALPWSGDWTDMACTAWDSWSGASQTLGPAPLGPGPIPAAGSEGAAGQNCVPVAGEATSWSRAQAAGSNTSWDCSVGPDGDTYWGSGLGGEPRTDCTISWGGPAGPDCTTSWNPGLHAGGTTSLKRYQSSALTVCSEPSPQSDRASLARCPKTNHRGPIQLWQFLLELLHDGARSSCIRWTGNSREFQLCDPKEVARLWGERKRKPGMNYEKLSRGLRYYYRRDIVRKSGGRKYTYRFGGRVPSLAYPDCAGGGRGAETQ
# How it was run: as §1
# [14] = target: T10, ELF3 (Homo sapiens, UniProt P78545 1-371)
# T10 sequence: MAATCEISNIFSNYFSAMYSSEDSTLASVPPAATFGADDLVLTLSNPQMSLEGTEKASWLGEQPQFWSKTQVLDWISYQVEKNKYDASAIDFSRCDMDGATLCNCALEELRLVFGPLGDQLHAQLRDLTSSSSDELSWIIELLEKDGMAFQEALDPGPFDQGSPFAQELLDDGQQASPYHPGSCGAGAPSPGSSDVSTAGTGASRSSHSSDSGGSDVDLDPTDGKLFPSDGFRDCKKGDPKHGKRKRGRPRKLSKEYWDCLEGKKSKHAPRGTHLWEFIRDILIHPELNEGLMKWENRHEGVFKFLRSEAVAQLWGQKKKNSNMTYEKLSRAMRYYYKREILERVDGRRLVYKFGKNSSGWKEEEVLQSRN
# How it was run: as §1
# [15] = target: ETV1 (Homo sapiens, UniProt P50549 1-477)
# How it was run: as §1
# [16] = target: T11, ERF (Homo sapiens, UniProt P50548 1-548)
# T11 sequence: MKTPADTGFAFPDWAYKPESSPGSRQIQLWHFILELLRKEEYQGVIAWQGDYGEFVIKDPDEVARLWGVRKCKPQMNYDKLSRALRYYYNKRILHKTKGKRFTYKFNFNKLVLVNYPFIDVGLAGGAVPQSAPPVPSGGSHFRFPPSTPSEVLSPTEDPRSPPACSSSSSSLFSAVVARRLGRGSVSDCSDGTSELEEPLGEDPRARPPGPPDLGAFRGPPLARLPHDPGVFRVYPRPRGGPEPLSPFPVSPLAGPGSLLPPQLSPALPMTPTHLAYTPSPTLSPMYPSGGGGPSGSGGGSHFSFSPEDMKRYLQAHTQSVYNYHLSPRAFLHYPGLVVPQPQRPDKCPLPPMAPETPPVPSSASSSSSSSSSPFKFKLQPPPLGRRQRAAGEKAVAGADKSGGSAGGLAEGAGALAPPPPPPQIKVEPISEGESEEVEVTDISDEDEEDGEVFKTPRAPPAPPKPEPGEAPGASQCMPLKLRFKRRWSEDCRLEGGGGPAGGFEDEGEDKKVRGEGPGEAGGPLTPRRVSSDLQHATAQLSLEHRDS
# How it was run: as §1
# [17] = target: T12, ETV3L (Homo sapiens, UniProt Q6ZN32 1-361)
# T12 sequence: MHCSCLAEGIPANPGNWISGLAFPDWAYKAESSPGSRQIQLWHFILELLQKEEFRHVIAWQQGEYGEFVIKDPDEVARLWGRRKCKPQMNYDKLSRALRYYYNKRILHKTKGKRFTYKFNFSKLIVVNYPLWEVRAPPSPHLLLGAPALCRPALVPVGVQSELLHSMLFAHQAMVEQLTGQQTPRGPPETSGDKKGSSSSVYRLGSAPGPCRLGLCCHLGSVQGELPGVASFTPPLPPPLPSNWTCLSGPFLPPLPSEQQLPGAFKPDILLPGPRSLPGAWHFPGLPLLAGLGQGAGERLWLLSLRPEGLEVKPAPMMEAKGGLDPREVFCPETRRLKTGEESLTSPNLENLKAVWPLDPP
# How it was run: as §1
# [18] = target: T13, ETV3 (Homo sapiens, UniProt P41162-2 1-143)
# T13 sequence: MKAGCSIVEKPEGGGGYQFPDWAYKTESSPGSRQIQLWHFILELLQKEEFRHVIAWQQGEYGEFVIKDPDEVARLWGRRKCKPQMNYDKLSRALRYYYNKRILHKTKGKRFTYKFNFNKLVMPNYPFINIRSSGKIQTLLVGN
# How it was run: as §1
# [19] = target: ETV6 (Homo sapiens, UniProt P41212 1-452)
# How it was run: as §1
# ETV6, sequence (P41212 whole entry): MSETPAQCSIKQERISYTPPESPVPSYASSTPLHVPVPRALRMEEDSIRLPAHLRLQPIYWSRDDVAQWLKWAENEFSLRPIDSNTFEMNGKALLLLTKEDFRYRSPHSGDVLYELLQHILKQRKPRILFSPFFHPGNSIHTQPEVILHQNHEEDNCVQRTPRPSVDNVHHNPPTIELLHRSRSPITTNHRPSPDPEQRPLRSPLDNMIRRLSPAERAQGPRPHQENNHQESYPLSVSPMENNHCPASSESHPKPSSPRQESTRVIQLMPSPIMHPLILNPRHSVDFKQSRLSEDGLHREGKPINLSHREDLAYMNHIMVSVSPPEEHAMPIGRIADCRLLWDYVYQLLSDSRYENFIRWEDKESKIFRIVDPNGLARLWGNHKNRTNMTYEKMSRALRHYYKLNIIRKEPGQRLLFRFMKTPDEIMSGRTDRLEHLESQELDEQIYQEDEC
# ETV1, sequence (P50549 whole entry): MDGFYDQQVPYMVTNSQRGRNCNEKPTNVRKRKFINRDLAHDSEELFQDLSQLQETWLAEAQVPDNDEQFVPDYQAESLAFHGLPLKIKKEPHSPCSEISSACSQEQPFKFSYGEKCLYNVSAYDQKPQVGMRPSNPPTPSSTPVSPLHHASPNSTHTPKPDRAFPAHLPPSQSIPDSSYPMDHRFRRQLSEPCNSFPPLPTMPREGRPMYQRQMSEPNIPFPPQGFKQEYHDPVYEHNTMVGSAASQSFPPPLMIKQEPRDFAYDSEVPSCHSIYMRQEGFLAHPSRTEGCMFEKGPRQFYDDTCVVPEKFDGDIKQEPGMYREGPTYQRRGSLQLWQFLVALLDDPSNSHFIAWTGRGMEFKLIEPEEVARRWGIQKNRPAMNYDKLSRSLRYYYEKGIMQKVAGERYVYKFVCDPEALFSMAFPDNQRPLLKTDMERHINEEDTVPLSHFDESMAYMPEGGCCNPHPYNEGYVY
# ELF4, sequence (Q99607 whole entry): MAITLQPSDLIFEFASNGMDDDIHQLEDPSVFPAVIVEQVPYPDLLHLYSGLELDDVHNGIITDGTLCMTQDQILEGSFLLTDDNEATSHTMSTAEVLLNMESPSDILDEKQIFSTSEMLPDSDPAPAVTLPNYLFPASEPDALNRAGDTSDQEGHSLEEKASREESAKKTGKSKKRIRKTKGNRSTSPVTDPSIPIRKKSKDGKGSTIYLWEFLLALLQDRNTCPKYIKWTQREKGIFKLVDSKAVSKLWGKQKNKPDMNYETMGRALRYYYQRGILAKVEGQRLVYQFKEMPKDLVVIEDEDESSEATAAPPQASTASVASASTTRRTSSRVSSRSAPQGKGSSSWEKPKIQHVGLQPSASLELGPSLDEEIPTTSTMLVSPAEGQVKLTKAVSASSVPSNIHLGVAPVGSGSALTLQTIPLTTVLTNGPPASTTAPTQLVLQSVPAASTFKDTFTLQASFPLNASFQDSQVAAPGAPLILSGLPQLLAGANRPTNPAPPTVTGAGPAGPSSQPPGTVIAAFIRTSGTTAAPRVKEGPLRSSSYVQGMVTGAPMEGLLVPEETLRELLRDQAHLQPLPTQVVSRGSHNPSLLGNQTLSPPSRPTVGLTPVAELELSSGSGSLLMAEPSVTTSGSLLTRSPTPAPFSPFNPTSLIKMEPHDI
# SPIB, sequence (Q01892 whole entry): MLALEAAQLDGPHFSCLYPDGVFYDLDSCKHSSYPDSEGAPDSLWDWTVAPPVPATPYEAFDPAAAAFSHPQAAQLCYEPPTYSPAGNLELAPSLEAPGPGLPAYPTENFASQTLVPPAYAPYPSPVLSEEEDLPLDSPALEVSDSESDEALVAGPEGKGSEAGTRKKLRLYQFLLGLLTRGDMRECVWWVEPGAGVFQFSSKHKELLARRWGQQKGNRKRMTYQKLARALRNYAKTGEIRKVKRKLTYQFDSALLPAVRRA
# ELF1, sequence (P32519 whole entry): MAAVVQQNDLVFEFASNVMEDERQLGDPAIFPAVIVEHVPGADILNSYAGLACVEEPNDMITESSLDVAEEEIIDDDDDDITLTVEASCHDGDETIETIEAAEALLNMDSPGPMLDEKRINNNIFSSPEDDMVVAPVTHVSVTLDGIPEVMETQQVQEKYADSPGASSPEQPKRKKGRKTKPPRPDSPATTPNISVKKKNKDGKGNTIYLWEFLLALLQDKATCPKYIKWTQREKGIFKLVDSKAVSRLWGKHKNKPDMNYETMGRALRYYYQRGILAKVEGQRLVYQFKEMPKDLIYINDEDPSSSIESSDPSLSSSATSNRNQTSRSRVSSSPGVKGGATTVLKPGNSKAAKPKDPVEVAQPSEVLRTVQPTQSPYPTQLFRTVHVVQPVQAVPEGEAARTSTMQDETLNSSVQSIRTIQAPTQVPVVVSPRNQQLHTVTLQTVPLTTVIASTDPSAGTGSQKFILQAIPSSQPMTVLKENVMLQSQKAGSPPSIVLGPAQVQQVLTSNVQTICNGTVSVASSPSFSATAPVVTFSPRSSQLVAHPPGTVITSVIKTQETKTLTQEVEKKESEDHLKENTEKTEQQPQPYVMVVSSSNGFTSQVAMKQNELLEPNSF
sequence,measurement,setting,value
ATGGGG,binding signal,[1],"1.11 fold enrichment (6-mer frequency, TF over GST control)"
same,binding signal,[2],"1.09 fold enrichment (6-mer frequency, TF over GST control)"
same,binding signal,[3],"1.08 fold enrichment (6-mer frequency, TF over GST control)"
same,binding signal,[4],"1.07 fold enrichment (6-mer frequency, TF over GST control)"
same,binding signal,[5],"1.06 fold enrichment (6-mer frequency, TF over GST control)"
same,binding signal,[6],"1.11 fold enrichment (6-mer frequency, TF over GST control)"
same,binding signal,[7],"1.11 fold enrichment (6-mer frequency, TF over GST control)"
same,binding signal,[8],"1.14 fold enrichment (6-mer frequency, TF over GST control)"
same,binding signal,[9],"1.05 fold enrichment (6-mer frequency, TF over GST control)"
same,binding signal,[10],"1.16 fold enrichment (6-mer frequency, TF over GST control)"
same,binding signal,[11],"1.02 fold enrichment (6-mer frequency, TF over GST control)"
same,binding signal,[12],"1.03 fold enrichment (6-mer frequency, TF over GST control)"
same,binding signal,[13],"1.16 fold enrichment (6-mer frequency, TF over GST control)"
same,binding signal,[14],"1.06 fold enrichment (6-mer frequency, TF over GST control)"
same,binding signal,[15],"1.15 fold enrichment (6-mer frequency, TF over GST control)"
same,binding signal,[16],"1.08 fold enrichment (6-mer frequency, TF over GST control)"
same,binding signal,[17],"1.16 fold enrichment (6-mer frequency, TF over GST control)"
same,binding signal,[18],"1.13 fold enrichment (6-mer frequency, TF over GST control)"
same,binding signal,[19],"1.18 fold enrichment (6-mer frequency, TF over GST control)"
